The list is not random: actives were taken first. Their share in the collection is about 9%.
G9a inh – G9a (human) methyltransferase inhibition; Q96KQ7; G9a H3K9 monomethylation, AlphaScreen, 2 h; Potency, µM (top dose mostly 102 µM), for the others: at the top dose activity, negative = inhibition, actives largely listed as inhibitors; 8.8% of 350,000 active; also: % is scaled to controls: 0 for no effect and ±100 for the full control effect; nearly all actives have a fitted effect of over 75% in size
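Enzyme 20 nM + cpd, 15 min RT; add b-H3K9 pep 500 nM / SAM 20 uM; 2 h RT; anti-H3K9me1 Ab 0.5 ug/mL + SA donor / anti-rabbit acceptor beads 20 ug/mL each, 10 min; AlphaScreen read.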
BAZ2B block – blocks human BAZ2B; Q9UIF8; AlphaScreen BAZ2B-H3K14Ac peptide displacement; Potency, µM (titrated, usually from 114 µM), for inactives: at the top dose activity change, negative = inhibition, usual class: inhibitors; 4.4% of 360,000 active; also: % is scaled to controls: 0 for no effect and ±100 for the full control effect; nearly all actives have a fitted effect of over 60% in size
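Inhibition is scored as reduced AlphaScreen emission. The BAZ2B/b-H3(5-23)K14Ac complex (50 nM each) in PBS pH 7.4, 0.01% Tween-20 meets compound (up to 110 uM) for 30 min at RT before bead addition.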
12-LOX inh – blocks human arachidonate 12S-lipoxygenase | P18054 | Potency, µM (series often up to 108 µM), for the others: at the top dose activity change, negative = inhibition, usual class: inhibitors | 1.1% of 580,000 active | purified 12hLO, xylenol orange hydroperoxide absorbance; also: % is scaled to controls: 0 for no effect and ±100 for the full control effect
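Purified human 12hLO at 150 nM in 25 mM Hepes, 0.01% Triton X-100, pH 7.0, preincubated 15 min at room temperature with compound. Reaction started with 40 uM arachidonic acid, 30 min at room temperature. Hydroperoxide measured by Fe-xylenol orange, 573/405 nm absorbance ratio.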
JMJD2A Tudor – blocks the human JMJD2A Tudor domain | 4.4% of 390,000 active | Potency, µM (titrated, usually from 114 µM), without a hit: at the highest dose activity change, negative = inhibition, actives largely listed as inhibitors | O75164 | AlphaScreen JMJD2A-Tudor / H3K4me3 peptide binding; also: % is scaled to controls: 0 for no effect and ±100 for the full control effect; nearly all actives have a fitted effect of over 50% in size
Target sequence (O75164 whole entry, looked up, the tested form may be a part): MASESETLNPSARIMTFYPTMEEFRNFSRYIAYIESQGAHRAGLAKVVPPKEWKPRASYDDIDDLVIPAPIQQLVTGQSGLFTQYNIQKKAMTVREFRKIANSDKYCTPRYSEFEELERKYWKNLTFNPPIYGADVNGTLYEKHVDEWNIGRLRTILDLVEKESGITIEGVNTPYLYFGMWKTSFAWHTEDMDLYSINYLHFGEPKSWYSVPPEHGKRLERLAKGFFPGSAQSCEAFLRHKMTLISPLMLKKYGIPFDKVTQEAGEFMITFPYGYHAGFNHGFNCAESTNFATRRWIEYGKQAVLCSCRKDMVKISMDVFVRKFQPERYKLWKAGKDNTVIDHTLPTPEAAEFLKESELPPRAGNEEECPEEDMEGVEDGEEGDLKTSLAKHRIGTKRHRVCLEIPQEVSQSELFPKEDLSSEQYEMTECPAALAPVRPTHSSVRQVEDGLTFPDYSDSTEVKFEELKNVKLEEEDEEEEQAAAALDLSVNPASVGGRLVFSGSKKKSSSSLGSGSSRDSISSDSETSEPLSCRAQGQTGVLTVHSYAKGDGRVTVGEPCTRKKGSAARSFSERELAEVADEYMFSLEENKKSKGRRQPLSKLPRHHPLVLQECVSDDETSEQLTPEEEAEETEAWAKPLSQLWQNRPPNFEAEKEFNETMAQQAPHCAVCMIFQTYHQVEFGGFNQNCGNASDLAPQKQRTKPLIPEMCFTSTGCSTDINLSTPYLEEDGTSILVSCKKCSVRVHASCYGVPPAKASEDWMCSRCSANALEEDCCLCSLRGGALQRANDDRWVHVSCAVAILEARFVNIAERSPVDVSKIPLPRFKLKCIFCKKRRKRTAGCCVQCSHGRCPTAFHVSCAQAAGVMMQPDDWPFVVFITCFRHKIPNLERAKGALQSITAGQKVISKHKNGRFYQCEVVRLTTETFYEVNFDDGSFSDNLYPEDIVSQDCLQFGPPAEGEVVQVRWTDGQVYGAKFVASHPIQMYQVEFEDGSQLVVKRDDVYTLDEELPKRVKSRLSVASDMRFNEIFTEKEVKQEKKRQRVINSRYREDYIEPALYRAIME
PLK1 PBD block – inhibitors of human PLK1 polo-box domain binding. P53350. Plk1 PBD binding of FITC phosphopeptide, fluorescence polarization. Potency, µM, without a hit: max response, negative = inhibition, usual class: inhibitors. 2.8% of 360,000 active; also: series mostly up to about 57 µM; % is scaled to controls: 0 for no effect and ±100 for the full control effect; nearly all actives have a fitted effect of over 65% in size
HP1b chromo inh – inhibitors of HP1-beta chromodomain binding to methylated histone tails. P83916. AlphaScreen HP1-beta / biotin-H3K9me3 peptide binding. Potency, µM (top dose mostly 114 µM), inactives show top-dose activity change, negative = inhibition, actives largely listed as inhibitors. 0.56% of 390,000 active. AID 540317; also: nearly all actives have a fitted effect of over 70% in size
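HP1-beta protein (50 nM final) preincubated 30 min at room temperature with biotinylated H3(1-18)K9me3 peptide (50 nM) in PBS pH 7.4, 0.01% Tween-20, then compound added for 30 min. AlphaScreen streptavidin donor/nickel chelate acceptor beads (10 ug/mL final), 30 min dark, luminescence read.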
* hit, by the source's call; u = inconclusive; x = not tested or not shown; [ ] = another dose, or the depositor's remark. Calls follow the shape of the dose curve; as a rule, active = well fitted curve in the direction sought with a large enough effect; inconclusive = small, poorly fitted or top-dose-only effect, or another doubt; inactive = no such curve, though single readings can be large; an effect the other way counts as inactive or inconclusive. Potency is read from the fitted curve at half-maximal effect.

SMILES	G9a inh	BAZ2B block	12-LOX inh	JMJD2A Tudor	PLK1 PBD block	HP1b chromo inh
O=C(c1ccco1)N1CCN(C2CC(=O)N(c3ccccc3)C2=O)CC1 (stereo not given)	u	-34%	-5%	-4%	-3%	43%
O=C(N=Nc1c(O)n(Cc2ccccc2)c2ccccc12)c1ccncc1	x	35µM*	11%	-26%	-4%	13%
O=c1c2ccccc2cnn1CN1CCN(S(=O)(=O)c2c(Cl)cccc2Cl)CC1	x	x	44%	x	x	x
Cc1cccc(OCc2nnc(SCCC(=O)O)n2-c2ccccc2)c1	-47%[0.501 µM]	79µM*	0%	-5%	-9%	40%
COc1ccc(/C=C2\CCCC3C2=NN(C(=O)CSc2ncn[nH]2)C3c2ccc(OC)cc2)cc1 (stereo not given)	-15%[59 µM]	-38%	-3%	-31%	0%	17%
CC(/C=N/n1c(-c2cccnc2)n[nH]c1=S)=C\c1ccco1	1.3µM*	-35%	u	4µM*	u	-33%
O=C(N/N=C/c1ccccc1O)c1cc(=O)[nH]c2ccccc12	1%[59 µM]	50µM*	x	x	x	x
CC(C)CN1CCN(Cc2cc3ccccc3[nH]2)CC1CCO (stereo not given)	u	-39%	-23%	-17%	1%	32%
CC[C@@]1(C(=O)O)C[C@H](C(=O)N(C)CCN(C)C)[C@H](c2ccc(OC)cc2)N1C	x	x	1%	x	x	x
COc1cc(C2NC(=O)NC3=C2C(=O)OC3)cc(OC)c1OC (stereo not given)	-9%[59 µM]	-3%	0%	-7%[11.4 µM]	30µM*	-7%
Cn1c(=O)c(-c2ccc(F)cc2)nc2cnc(Oc3ccccc3)nc21	6%[12.7 µM]	x	172%	x	x	x
NCC(=O)O	x	x	-27%[57.4 µM]	x	x	x
CCCCCOC(=O)CSc1nc2c(c(=O)[nH]c(=O)n2C)n1CCc1ccccc1	13µM*	-6%	u	8%	21µM*	-15%
CCC(CC)C(=O)NCc1ccc2c(c1)cc(C)n2C	7%[12.7 µM]	-26%	0%	-19%	-17%	42%
C=CCn1c(O)c(N=NC(=O)CNC(=O)/C=C/c2ccco2)c2ccccc21	50µM*	u	u	u	u	-11%
Cc1ccc(-c2csc3ncn(CC(=O)NC4CCCc5ccccc54)c(=O)c23)cc1 (stereo not given)	x	x	-4%	x	x	x
COc1ccccc1N1N=C(c2ccc([N+](=O)[O-])cc2)CC1c1ccccc1 (stereo not given)	22%[0.501 µM]	11µM*	49%	32µM*	15%	u
COc1ccc(NC(=S)Nc2ccc3nc(C)c(C)nc3c2)cc1	45µM*	0%	-19%	-14%	-8%	8%
N=C1/C(=C\c2ccc(OC(=O)c3ccco3)cc2)C(=O)N=C2SC=NN12	-45%	x	-11%	u	u	-11%
CC(C)CCNC(=S)NCc1ccco1	x	x	32µM*	x	x	x
CS(=O)(=O)c1ccc(S(=O)CC(=O)OCc2ccccc2)c([N+](=O)[O-])c1 (stereo not given)	10µM*	-21%	-21%	-15%	2.4µM*	24%
CCOc1cc(CNC(CC)CO)ccc1OCC(=O)Nc1cccc(C(F)(F)F)c1 (stereo not given)	0%	-2%	-5%	3%	2%	57%
NC(=O)C1CCN(C(=O)CSc2nc3ccccc3s2)CC1	22%[12.7 µM]	4%	0%	-3%	u	25%
CC(C)c1ccc(S(=O)(=O)N2CCN(C(=S)NCc3ccco3)CC2)cc1	u	-25%	u	-26%	21µM*	u
COc1ccc(Nc2oc(COc3ccccc3F)nc2C#N)cc1	35µM*	u	-20%	u	u	-5%
SMILES	G9a inh	BAZ2B block	12-LOX inh	JMJD2A Tudor	PLK1 PBD block	HP1b chromo inh
Nc1c(O)cccc1C(=O)O	x	x	u	56µM*	-18%	-15%
CCNc1oc(/C=C/c2cccc(OC)c2)nc1C#N	x	x	45µM*	x	x	x
C/C(=N\NC(=O)c1cccc(S(=O)(=O)Nc2cccc(Cl)c2)c1)c1cccs1	11%	-5%	1%	-10%	-4%	42%
CCOC(=O)C(C)Oc1ccc2c(-c3cccc([N+](=O)[O-])c3)cc(=O)oc2c1 (stereo not given)	35µM*	-13%	-10%	-25%	-5%	6%
Cn1c(SCC(=O)NCCc2ccccc2)nnc1-c1ccncc1	u	x	0%	-22%[57.1 µM]	-21%	52%
Cc1ccc(OCC(=O)Nc2ccc(N3CCN(C(=O)c4ccco4)CC3)cc2)cc1C	8%[0.501 µM]	-11%	-3%	-26%	3%	6%
COC(CNC(=O)c1ccc2c3c(onc13)-c1ccccc1C2=O)OC	28µM*	u	0%	50µM*	3.4µM*	u
CCC1=NS(=O)(=O)c2cc(NC(C)=O)ccc2N1CC(C)C	x	x	46%	x	x	x
c1ccc(C2=Nc3c(ccc4ccccc34)C(c3ccncc3)=NN2)cc1	x	35µM*	-5%	35µM*	-3%	u
COc1ccc(N(C(=O)c2ccncc2)S(=O)(=O)c2cccc([N+](=O)[O-])c2)cc1	79µM*	-36%	u	u	u	28%
CCN=C1SC(CC(=O)NCC)C(=O)N1CC (stereo not given)	u	3%	0%	-24%	-28%	1%
Cc1cc(=O)[nH]c(SCC(=O)Nc2nnc(SCc3ccccc3)s2)n1	-6%	-39%	-16%	-11%[11.4 µM]	24µM*	-6%
CCn1c(CSc2n[nH]c(N)n2)nc2cc(C(=O)O)ccc21	40µM*	u	-2%	u	-14%	47%
COc1cc([N+](=O)[O-])cc(/C=N/NC(=O)CSc2nnc(-c3ccccc3)n2C)c1O	x	-3%	x	u	1%	25%
CCn1c(CNC(=O)c2ccc3c(c2)OCO3)nnc1SCC(=O)Nc1cc(C)ccc1OC	0%[59 µM]	-19%	9%	-15%	1%	19%
O=C(CCN1C(=O)/C(=C/c2ccccc2)SC1=S)Nc1ccccn1	-11%	u	36%	u	-18%	25%
O=C(Nc1ccc(-c2n[nH]c(=S)o2)cc1)c1ccccc1Br	8.9µM*	-1%	u	-4%	-11%	22%
O=C(NC1CCCC1)C(c1ccncc1)N(CC1CCCO1)C(=O)Cn1nnc(-c2cccs2)n1 (stereo not given)	50µM*	11%	-16%	-8%	-9%	22%
O=C(Nc1ccc(F)cc1)Nc1ccccc1F	23%	-3%	-10%	-10%	1%	44%
COCCn1c(SCC(=O)NC2CCCC2)nnc1-c1ccco1	-21%	2%	7%	-7%	-6%	22%
COc1ccc(OC)c(-n2c(=S)[nH]c3c(sc(=S)n3-c3ccccc3C)c2=O)c1	31%[59 µM]	u	0%	89µM*	u	-22%
